Rows were chosen to be rich in hits. Some 7.1% of all compounds tested hit in one or more screens of this group.
LASV entry inh – qHTS for Inhibitors of binding or entry into cells for Lassa Virus | actives 4.1% (n = 18,000) | Potency, µM (top dose mostly 49.2 µM), inactives show at the top dose activity change, negative = inhibition, actives largely listed as inhibitors | Lassa virus pseudotyped entry inhibition, cell-based qHTS | AID 720533, 2013
Marburg entry – qHTS for Inhibitors of binding or entry into cells for Marburg Virus; Potency, µM (titrated, usually from 49.2 µM), for inactives: at the top dose activity change, negative = inhibition, actives largely listed as inhibitors; actives 6.5% (n = 18,000); Marburg virus pseudotype entry/binding inhibition, cell-based
* marks the source's active call; other numbers are inactive results; ? = inconclusive; / = no result shown; ! = not confirmed by another sample; [ ] = remark or other dose. Calls come from the whole dose curve; tested in HEK293 cells. % is set by controls: 0 for no effect and ±100 for the full control effect; potency is the fitted concentration of half-maximal effect.

SMILES | LASV entry inh | Marburg entry
Nc1ccc(S(=O)(=O)Nc2ccccc2)cc1 | -14% | 6%
C=C(C)CCCN1C=C(C(=O)OCC)C(c2ccccc2)NC1=O (centres undefined) | / | -14%[8.59 µM]
CCN(CC)CCNC(=O)c1ccc(NS(C)(=O)=O)cc1 | 0% | 1%
CCCCCCCC/C=C\CCCCCCCC(=O)N[C@@H](CO)Cc1ccc(O)cc1 | 28µM* | ?
CN(C)c1cc2c(Nc3ccc4nc(Cc5ccccc5)[nH]c4c3)ncnc2cn1 | 57% | 91%
CC(C)C[C@H]1COc2c(Cl)cccc2S(=O)(=O)N1C | / | 12%
Oc1cc2c(cc1O)[C@H]1c3ccccc3CN[C@H]1CC2 | ? | 25µM*
COCOCCn1cc(CN2CCS(=O)(=O)N(Cc3ccc(-c4ccc(F)cc4)cc3)C(C)C2=O)nn1 (centres undefined) | -17% | 24%
CCCCCN=c1ccn(Cc2ccccc2)c2ccccc12 | 20µM* | 14µM*
CCCCN(CCCC)CCCOC(=O)c1ccc(N)cc1 | ? | 22µM*!
CCCCCCC(=O)O[C@H]1CC[C@H]2[C@@H]3CC[C@H]4CC(=O)C=C(C)[C@]4(C)[C@H]3CC[C@]12C | ? | 19%
CC(Cc1ccccc1)NCc1ccccc1Cl (centres undefined) | -2% | 3%
FC(F)(F)c1cccc(-c2nn3ncccc3c2-c2ccnc(Nc3ccc4c(c3)OCCO4)n2)c1 | / | 4µM*
CC=C[C@@H]1Oc2ccc(OC)cc2N2C(=O)[C@H](C)[C@@H](OCOC)[C@H]12 | -6%[8.59 µM] | -23%[8.59 µM]
COC(=O)C1=C(C(=O)OC)[C@@H]2N(Cc3ccccc3)c3ccccc3[C@@]23CCC(=O)N(CC2CC2)C3=N1 | -6%[8.59 µM] | ?
CCCCCCCCCCCCCCCC(=O)O | 4% | 3%
O=C1NCN(c2ccccc2)C12CCN(CC1COc3ccccc3O1)CC2 (centres undefined) | 2% | -1%
CCSc1ccc2c(c1)N(CCCN1CCN(C)CC1)c1ccccc1S2 | -17%[17.8 µM] | ?
CCCCN(CCCC)C(=S)[S-].CCCCN(CCCC)C(=S)[S-].[Zn+2] | 11µM* | 6.3µM*
CC[C@H]1OC(=O)[C@H](C)[C@@H](O[C@H]2C[C@@](C)(OC)[C@@H](O)[C@H](C)O2)[C@H](C)[C@@H](O[C@@H]2O[C@H](C)C[C@H](N(C)C)[C@H]2O)[C@](C)(O)C[C@@H](C)[C@@H]2N[C@@H](COCCOC)O[C@@H]([C@H]2C)[C@]1(C)O | -1% | 7.1µM*
COc1ccc(-c2ccncc2)cc1C(N)=O | -14% | ?
CCN1C(=O)[C@@H]2[C@H]3[C@H](O)[C@H](O)CC(=NO[C@H](C)c4cn([C@H](CO)Cc5ccccc5)nn4)[C@@H]3CC[C@H]2C1=O | / | -11%[8.59 µM]
C[N+](C)(CCOc1ccccc1)Cc1cccs1 | -17% | 13%
O=C(O)c1cccc(-c2noc(-c3ccccc3F)n2)c1 | 8.9µM* | 3.2µM*
COc1cc(C=O)ccc1O | -4% | 0%
SMILES | LASV entry inh | Marburg entry
CN(C)c1ccc(/C=C2\C(=O)Nc3ccccc32)cc1 | 14µM* | -25%
COC(=O)C1=C(C(=O)OC)[C@@H]2N(C)c3ccccc3[C@@]23CCC(=O)N(Cc2ccc4c(c2)OCO4)C3=N1 | 4%[8.59 µM] | ?
Oc1cc2c(cc1O)C1c3ccc(O)c(O)c3OCC1(O)C2 (centres undefined) | ? | 4µM*
O[C@H](CC#CCOc1ccccc1)COCc1ccccc1 | 22%[8.59 µM] | 71%[8.59 µM]
O=c1[nH]c2ccccc2n1C1CCN(CCCC(c2ccc(F)cc2)c2ccc(F)cc2)CC1 | 25µM*! | 14µM*
Cn1cc(C(=O)C(=O)N[C@H]2CN3CCC2CC3)c2ccccc21 | ? | 28µM*!
CCC(=O)O[C@H]1CC[C@H]2[C@@H]3CCc4cc(O)ccc4[C@H]3CC[C@]12C | ? | -30%
COc1ccc(C(=O)OC2C[C@H]3CC[C@@H](C2)N3C)cc1OC (some centres undefined) | 9%[17.8 µM] | -20%[17.8 µM]
CN(C)Cc1ccccc1-c1ccc2ncnc(NCc3ccccc3)c2c1 | 0% | ?
C=CCP1(=O)O[C@H](C=C)C[C@H](C=C)O1 (some centres undefined) | 4% | 38%
COC(=O)C1=C(C(=O)OC)[C@@H]2N(C)c3ccccc3[C@@]23C[C@@H](C(=O)OC)N(C(=O)NC2CCCC2)C3=N1 | 14%[8.59 µM] | ?
COC(=O)N[C@@H](c1ccccc1)[C@]1(C(C)=O)CCCC1=O | 10%[8.59 µM] | -4%[8.59 µM]
COc1ccc([C@]23Cc4cc(OC)c(OC)cc4[C@H](O2)C2=C(CCCC2=O)O3)cc1 | 3%[8.59 µM] | 6%[8.59 µM]
COC1=CC(=O)C(O)=C/C1=C\C=C\c1ccccc1 | -25% | 16µM*
Cc1cc(C)cc(CO[C@H]2C=C[C@@H](c3ccccc3)O[C@H]2CO)c1 | -11%[8.59 µM] | -24%[8.59 µM]
COc1ccc(O[C@H]2C=C[C@@H](c3ccccc3)O[C@H]2COC(=O)CCC(C)=NOC[C@@H](O)COCc2ccco2)cc1 | / | 10%[8.59 µM]
O=C(OCc1cn([C@H]2C[C@H](c3ccc(Cl)cc3)N(C(=O)C3CCCCC3)C[C@H]2O)nn1)c1ccccc1 | -2% | ?
Nc1nc(Cl)nc2c1ncn2[C@@H]1O[C@H](CO)[C@@H](O)[C@H]1O | 32µM*! | ?
C=CCC(C)(O)c1cccc(C(F)(F)F)c1 (centres undefined) | -10% | 3%
O=S1(=O)c2cccc(Cl)c2OC[C@H](c2ccccc2)N1Cc1cccc(Cl)c1 | -17% | ?
C#CCOCC#CC[C@@]1(C(=O)OC)C=C[C@@H](C)[C@H](c2ccccc2Br)N1C(=O)C(F)(F)F | / | -23%[8.59 µM]
CC1CC[C@@]2(OC1)OC1CC3C4CC[C@@H]5CC(O)CC[C@@]5(C)C4CC[C@]3(C)C1C2C (some centres undefined) | -2% | 17%
NC(=O)Cc1ccccc1Oc1nccc(-c2c(-c3ccc(F)cc3)ncn2C2CCNCC2)n1 | -30% | ?
C=CC(C1=CC(=O)C(OC)=C(OC)C1=O)c1ccccc1 (centres undefined) | ? | 14µM*
CS(=O)(=O)Nc1ccccn1 | 11% | 29%
SMILES | LASV entry inh | Marburg entry
Oc1ccc2c3c1O[C@H]1c4oc5ccccc5c4C[C@@]4(O)C(C2)N(CC2CC2)CC[C@]314 | ? | 14µM*
CCC(Sc1ccccc1)C(=O)OC1CC2CCC(C1)N2C (centres undefined) | -12% | 8.9µM*
COC(=O)CC=C[C@@H](C)[C@@H](C=NOC[C@@H](O)COCc1ccco1)NS(=O)(=O)c1ccc(C)cc1 | -16%[8.59 µM] | 21%[8.59 µM]
C[C@H]1C[C@@H](C)C(=O)[C@@H]([C@H](O)CC2CC(=O)NC(=O)C2)C1 | 3.5µM* | 1.1µM*
CCCCCCCCCCCCCCCC[N+](C)(C)CCN(Cc1ccc(OC)cc1)c1ncccn1 | 4%[17.8 µM] | -11%[17.8 µM]
Oc1cc(O)c2c(c1)O[C@H](c1ccc(O)c(O)c1)[C@@H](O)C2 | -8% | 9%
CN1C(=O)c2ccccc2C1=O | -1%[107 µM] | 19%[107 µM]
COc1ccc(COCC[C@@H]2C[C@@H]3C=CCOP(=O)(O2)O3)cc1 | -29% | 13%
COc1ccc2cc(CNCc3ccccc3C(F)(F)F)c(N3CCCC(CO)C3)nc2c1 (centres undefined) | -25% | 1%
Oc1cc(O)c2c(c1)OC(c1cc(O)c(O)c(O)c1)C(O)C2 (centres undefined) | 3% | ?
CC1=C[C@@H](C)O[C@@]2(C1)C(=O)Nc1cccc(Br)c12 | -37%[8.59 µM] | 1%[8.59 µM]

Screens as filed in PubChem.
